Results from the supplement of paper PMC12636033.
± gives the standard deviation of the averaged measurements. In all, about 33,000 sequences were measured (“E-score (rank enrichment, -0.5 to 0.5)”: median about -0.0043, highest 2% from about 0.24 on). The entries come from a sample that favours the highest values as a whole.

Tested on: 2Sp-muMax20 (muMax20 with two 2,6-bis(methyl)pyridine Cys staples)
Experiment: PBM 8-mer E-score (E-score (rank enrichment, -0.5 to 0.5)); higher = stronger preferential binding
Description: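 Protein binding microarray (universal PBM chip covering all 10-mers in fixed probe flanks) with chemically synthesized human Max(13-93) bHLH-LZ analogs (not full-length Max) bearing noncanonical residues (hArg, Tha, Aib, Nle at 65) and aromatic Cys staples. Read-out per 8-mer (and its reverse complement): E-score (rank-based enrichment, -0.5 to 0.5) and Z-score of median probe intensity.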

Sequence	PBM 8-mer E-score
ACGTAGAG	-0.0148 ± 0.051
CGCATACA	0.0225 ± 0.14
GATCGATA	0.0711 ± 0.063
ACTGCCAA	0.0746 ± 0.053
TACAAAAA	0.26 ± 0.052
GACGTGTA	-0.0461 ± 0.043
ATGCGCAC	0.195 ± 0.071
AGACATAG	0.0229 ± 0.087
CGAAACGA	-0.0544 ± 0.031
GGTGGGTA	0.249 ± 0.035
ATTTGGCA	-0.0164 ± 0.011
TGAACGAA	0.0338 ± 0.048
GAAGTGTA	-0.0146 ± 0.06
AAAGATAA	0.218 ± 0.028
CTAGTAAA	0.12 ± 0.047
CGAGCGTC	-0.00097 ± 0.042
ATGAGGGA	0.0977 ± 0.073
CATATATA	0.277 ± 0.012
AAACTGGC	-0.0533 ± 0.0029
CCATATGC	0.134 ± 0.054
GCGAGGTA	-0.144 ± 0.19
CTGGCAAA	-0.0382 ± 0.063
CACATCTA	0.258 ± 0.014
CTCCTACA	0.0705 ± 0.028
GCCATCAA	0.193 ± 0.0031

Sequence	PBM 8-mer E-score
AGCATGAT	0.131 ± 0.051
AATAATTC	0.189 ± 0.046
TAACATTA	0.114 ± 0.082
ATGATAGG	0.00318 ± 0.11
CCTTCACG	-0.0558 ± 0.019
ATTGCAAC	0.0277 ± 0.07
AGCATGCT	0.332 ± 0.036
CATACTAC	0.0746 ± 0.039
AATACGTA	0.206 ± 0.064
AATATAAA	0.245 ± 0.03
ATACTAAA	0.145 ± 0.13
GAGCTATC	0.0105 ± 0.011
ATATCTTA	0.19 ± 0.0044
GCTGCTGA	-0.206 ± 0.048
AAGTTTCG	0.0139 ± 0.064
GGTCTCAC	0.0156 ± 0.0022
ATAATCAT	0.27 ± 0.013
CATCCCCA	0.145 ± 0.0068
CCCCCACG	0.0635 ± 0.0042
AGACCCCA	0.284 ± 0.052
GCGCGCAC	0.203 ± 0.035
CCCACCCA	0.364 ± 0.023
ATCACGTA	0.00227 ± 0.14
ATCGTAAG	-0.0242 ± 0.048
TAAATGTA	0.281 ± 0.054

Sequence	PBM 8-mer E-score
CATACGTC	0.0118 ± 0.0042
AGCATTAG	0.0579 ± 0.1
CTCTCAAA	-0.015 ± 0.005
TATATACA	0.11 ± 0.072
ACATTATC	0.159 ± 0.038
AATATTAG	0.243 ± 0.026
ACCTCTCT	-0.0431 ± 0.11
ACCTTAAT	0.0925 ± 0.027
AGTATAAT	0.307 ± 0.047
ATAATTTG	0.183 ± 0.083
GTCCTTTA	-0.0713 ± 0.029
GCGCATCA	0.0862 ± 0.011
AACACGTG	0.4615 ± 0.0029
GATGCAGC	0.0324 ± 0.041
ATGGATGC	0.0345 ± 0.13
ATATTCAG	0.126 ± 0.074
CTCTATCA	-0.0317 ± 0.017
CTATGTGC	0.13 ± 0.017
CATGATTC	0.0562 ± 0.0054
AATGATAC	0.193 ± 0.13
ACTACTAG	0.261 ± 0.086
ACATGTCT	0.251 ± 0.006
GTGTGGAA	0.118 ± 0.01
GCTAACAA	-0.0747 ± 0.062
AAATAGAC	0.257 ± 0.0069

Sequence	PBM 8-mer E-score
ACATGCAG	0.0533 ± 0.012
GATGCTGA	-0.077 ± 0.021
AACGCGCC	-0.0607 ± 0.047
AGTAATAC	-0.0935 ± 0.039
TAAGGGTA	0.115 ± 0.039
ATATGGAG	0.127 ± 0.014
ACCTCCAG	-0.161 ± 0.079
CTATTTCA	0.126 ± 0.099
ATGGGGTA	0.239 ± 0.05
AGACAATG	0.00664 ± 0.0054
GTAACAAC	0.00768 ± 0.059
CATCACAC	0.118 ± 0.035
AATACGCA	0.286 ± 0.0084
CAAATGCA	0.064 ± 0.011
CTGCAACC	-0.145 ± 0.031
GTACACTA	-0.172 ± 0.087
AATCAACC	0.157 ± 0.047
ATTATGTC	-0.0254 ± 0.039
GACAATAC	0.144 ± 0.15
AGCGCGCC	0.123 ± 0.087
AGCGCAAT	-0.0106 ± 0.054
CCCGTACG	-0.0914 ± 0.052
CCACTGAA	-0.0273 ± 0.065
CATGGCTC	0.0571 ± 0.018
CTCGTTAA	0.0752 ± 0.0062

Sequence	PBM 8-mer E-score
AGAAGCGA	-0.0304 ± 0.05
ATAAAAAG	0.315 ± 0.0042
AATGCTTC	0.126 ± 0.0042
AACATGTT	0.304 ± 0.043
CCACACAA	0.0212 ± 0.012
ATGCGCCG	-0.102 ± 0.045
CAAGTATA	0.142 ± 0.1
CCTTTTTA	-0.0668 ± 0.03
AGAATTTC	-0.0921 ± 0.041
CCAGCCTC	-0.148 ± 0.047
CTTTCGGA	-0.125 ± 0.009
CTCATGCC	0.0321 ± 0.035
GATAATTA	0.196 ± 0.061
CTTCTTTC	-0.118 ± 0.046
GTATTGAA	0.132 ± 0.089
TAGCGGCA	-0.00468 ± 0.025
ACATAAGT	0.132 ± 0.017
CATGCAGG	0.0699 ± 0.036
AACATAAC	0.278 ± 0.052
GCGTCCAA	0.016 ± 0.062
AGCTTAGG	-0.22 ± 0.016
GAGCCAGA	-0.216 ± 0.14
ACATGTAT	0.277 ± 0.0074
CCCCTGCG	-0.168 ± 0.0048
AACGCGTA	-0.0641 ± 0.026

Sequence	PBM 8-mer E-score
ATATCATA	0.255 ± 0.085
AACCCTTC	0.0889 ± 0.037
AGACACAC	0.158 ± 0.0089
ATCACGCG	0.247 ± 0.015
CGTCCTAG	-0.188 ± 0.035
ATTATAAT	0.169 ± 0.1
TGCATGCA	0.282 ± 0.038
GGGGGGGA	-0.1747 ± 0.00091
GATGTTTA	0.0541 ± 0.02
TATCTTGA	0.123 ± 0.099
CGCCGATC	-0.128 ± 0.13
AAGCGCTT	0.29 ± 0.074
AGACCCCC	-0.388 ± 0.063
TGTACAAA	0.244 ± 0.054
GCATGCAC	0.216 ± 0.023
GCAAATCC	-0.0919 ± 0.086
GAAAAGGC	0.308 ± 0.013
CATATAGA	0.182 ± 0.038
GTTATAAC	0.16 ± 0.047
ACATAGCA	0.236 ± 0.05
AGTACACA	0.196 ± 0.098
ATCTACTA	0.263 ± 0.086
GCGCGCGA	0.149 ± 0.071
GAAATAAC	-0.1 ± 0.05
TACACTCA	0.0543 ± 0.059

Sequence	PBM 8-mer E-score
AGATTGGG	0.236 ± 0.005
AATATTTA	0.282 ± 0.036
GATTAATA	0.274 ± 0.062
ATCAAACA	0.26 ± 0.0065
TAGCATGA	0.237 ± 0.075
AATACAAC	0.221 ± 0.053
CCATTGTC	-0.0232 ± 0.0014
ATGGGGCG	0.25 ± 0.0057
ATCCCCCA	-0.224 ± 0.14
AAGACAGG	-0.106 ± 0.025
AGCACGTC	-0.0658 ± 0.05
ATTAGAAG	0.138 ± 0.075
CCATCGGG	-0.247 ± 0.14
ACCCCTAA	0.163 ± 0.11
AGATACCA	0.171 ± 0.03
ATCGTAAT	0.238 ± 0.0064
GACATCTC	-0.202 ± 0.052
GGAATACC	-0.138 ± 0.015
CTTGCGCA	0.266 ± 0.0099
GCCATTCC	-0.155 ± 0.069
ATAGCTAC	0.204 ± 0.0011
CCCCGCCG	0.131 ± 0.011
ACTCACTG	0.0171 ± 0.1
GCGTGCAC	0.204 ± 0.017
CTACATTC	0.0778 ± 0.03

Sequence	PBM 8-mer E-score
AGCGGGGC	-0.0319 ± 0.078
CTGAAGGC	-0.247 ± 0.05
AATAGTCA	0.109 ± 0.0063
AACCATTA	0.293 ± 0.0072
ATCACTTG	0.101 ± 0.072
TGTTAGAA	0.125 ± 0.12
AGATGTAT	0.167 ± 0.023
ATACTAAC	0.245 ± 0.041
AATAACTA	0.155 ± 0.038
AATAATGC	0.143 ± 0.1
CCTGCCAC	-0.0854 ± 0.043
ACACGTAG	-0.0191 ± 0.055
ACCAGTAC	-0.126 ± 0.045
AACGTGCG	0.129 ± 0.11
ATAATACA	0.271 ± 0.0055
CTGTAATC	0.0629 ± 0.045
CCGCCCCG	0.22 ± 0.037
AGTGCATG	0.0577 ± 0.061
ATGTACCA	-0.0255 ± 0.13
AACTTCAA	0.0284 ± 0.018
CCCAATTA	0.203 ± 0.057
AAATAGCC	0.155 ± 0.026
GAGCAGTA	0.113 ± 0.0065
CTTAAGTC	-0.0675 ± 0.033
CGAGGAAC	-0.084 ± 0.029

Sequence	PBM 8-mer E-score
ATGATACC	0.11 ± 0.016
ATAGACTC	0.154 ± 0.021
GATTAACA	0.174 ± 0.046
ACACGTAC	-0.0036 ± 0.092
TATGATAA	0.0434 ± 0.066
ATTCTACG	0.228 ± 0.01
ATAGCATG	0.258 ± 0.037
ACGTGGTC	0.129 ± 0.092
GACTATAC	0.141 ± 0.068
ACGCACAT	0.24 ± 0.091
CCCCAGTC	0.0489 ± 0.031
ACCTTGAC	0.00626 ± 0.011
CTCTTCCA	-0.0254 ± 0.029
ACAAGTCA	0.0779 ± 0.031
ACTGAACT	0.049 ± 0.03
AGACTGTC	-0.179 ± 0.036
AGCCCGTA	-0.23 ± 0.063
ACCTCCCA	-0.071 ± 0.0025
CATCCAAC	0.124 ± 0.056
CCTCGCGC	-0.0606 ± 0.077
